Screens from PubChem.
LMNA splice mod: changes lamin A minigene splicing in HeLa cells | Potency, µM (highest dose often 46.1 µM), for the others: top-dose ratio change, negative = inhibition, actives largely listed as inhibitors | HeLa LMNA splicing GFP/RFP minigene ratio, 48 h | AID 1487 | 200,000 compounds, 0.01% hits; active = well fitted inhibition curve with a large enough effect in the signal ratio, with a control signal flat, not every such curve was filed as active; inconclusive = small, poorly fitted or top-dose-only effect, or effect the other way, or a change in a side signal; the % refers to the signal ratio
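Read-out is the ratio of GFP to DsRed2 object intensity, acquired by 488 nm laser-scanning cytometry on HeLa lamin A-EGFP minigene reporter cells. Compound incubation 48 hrs at 37 °C in Opti-MEM with 2% FBS; DMSO 0.5% final.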
N370S GC mod: inhibits or activates N370S mutant glucocerebrosidase | P04062 | N370S GC spleen homogenate, 4MU-glucoside fluorescence | Potency, µM (doses to about 59.4 µM), for inactives: at the highest dose activity change, negative = inhibition, most hits filed as inhibitors | 330,000 compounds, 0.092% hits | AID 2101;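 also: 0% = full enzyme activity and -100% = no enzyme basal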
GAA glycogen: alters human alpha-glucosidase cleavage of glycogen. P10253. recombinant GAA, glycogen substrate, Amplex Red glucose oxidase fluorescence. Potency, µM (doses to about 76.4 µM), for inactives: top-dose activity change, negative = inhibition, usual class: inhibitors. 300,000 compounds, 0.38% hits. AID 2100;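 also: 0% = full enzyme reaction and -100% = no-enzyme basal signal; the screen sought inhibitors and activators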
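Natural-substrate format: glycogen cleavage by 4 nM human enzyme, glucose read by Amplex Red coupling (Ex 573, Em 610 nm). Normalized to enzyme and no-enzyme controls.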
GAA spleen mod: lysosomal alpha-glucosidase (human) modulation. AID 2112. P10253. human spleen homogenate, 4-MU-alpha-glucoside fluorescence. Potency, µM (titrated, usually from 79.9 µM), for the others: at the top dose activity change, negative = inhibition, usual class: inhibitors. 240,000 compounds, 0.006% hits;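 also: 0% = enzyme with vehicle and -100% = no enzyme basal signal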
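Enzyme source: human spleen homogenate, 1 ug/well. Buffer 50 mM citric acid/K phosphate pH 5.0, 0.01% Tween-20. 4-MU-alpha-glucoside 1 mM; 37 C x 40 min; NaOH/glycine stop; fluorescence.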
GAA inhib: alpha-glucosidase (human) inhibition; Potency, µM (doses to about 76.9 µM), without a hit: at the top dose activity change, negative = inhibition, actives largely listed as inhibitors; purified human GAA, 4-MU-alpha-glucoside fluorescence; AID 1466; P10253; 200,000 compounds, 0.005% hits;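 also: plate controls were uninhibited enzyme wells for no effect and no-enzyme background for full effect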
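AC50 values come from Hill fits of compound titrations (up to 77 uM) against 4 nM human enzyme. Substrate 4-methylumbelliferyl-alpha-D-pyranoside at 400 uM, pH 5.0 citrate buffer, 20 min room temperature; fluorescence Ex 365/Em 440 after alkaline stop.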
The depositor's hits bear a star; ? = inconclusive; nt = not tested or not shown; ! = a repeat was not active; [ ] = dose if it differs, or a comment. Compounds with a hit are over-represented: about 0.42% of the library has one in this group of screens. Unless noted, calls follow the shape of the dose curve; as a rule, active = well fitted curve in the direction sought with a large enough effect; inconclusive = small, poorly fitted or top-dose-only effect, or another doubt; inactive = no such curve, though single readings can be large; an effect the other way counts as inactive or inconclusive. Unless noted, % is scaled to controls: 0 for no effect and ±100 for the full control effect; potency is read from the fitted curve at half-maximal effect.

SMILES	LMNA splice mod	N370S GC mod	GAA glycogen	GAA spleen mod	GAA inhib
Cc1cc(C)cc(N2CCn3c2nc2c3c(=O)n(CCCc3ccccc3)c(=O)n2C)c1	2%[46 µM]	nt	16%[76.3 µM]	nt	nt
NCCCC[C@H](NC(=O)CNC(=O)[C@@H]1CCCN1C(=O)[C@H](Cc1ccc(O)cc1)NC(=O)CN)C(=O)N[C@@H](Cc1ccccc1)C(=O)O	nt	-5%	nt	-2%	nt
O=c1c2ccccc2[nH]c2ccc(O)cc12	nt	-7%	20µM*	nt	nt
OC[C@@H]1O[C@@H](Oc2ccc(O)cc2)[C@H](O)[C@@H](O)[C@@H]1O	nt	-9%	nt	-7%	nt
Oc1ccc(C2Oc3cc(O)cc(O)c3CC2O)cc1 (centres undefined)	nt	-10%	nt	5%	nt
CCOc1ccc(N(CC(=O)NCc2ccccc2Cl)S(=O)(=O)c2c(C)[nH]c(=O)[nH]c2=O)cc1	nt	4µM*	-8%[76.3 µM]	nt	nt
CCOc1ccccc1N(CC)C(=O)Cn1ncc2c([nH]c3ccccc32)c1=O	2%[46 µM]	nt	12%[76.3 µM]	nt	nt
O=C(NN=C1C2CC3CC(C2)CC1C3)c1cc(Cl)ccc1O	8%	0%	13µM*	4%	-3%
CN1/C(=N\O)c2cccc3cccc1c23	-3%	-2%	35µM*	5%	3%
CCOc1ccccc1-c1nnc2n1N=C(c1cc(OC)ccc1OC)CS2	nt	6%	nt	1%	nt
Cc1c(NC(=O)C(=O)/C=C(\O)c2ccc(Cl)cc2)c(=O)n(-c2ccccc2)n1C	2%	6%	?	4%	-3%
Cc1ccc(NC(=S)N/N=C/c2c(C)[nH]c3ccccc23)cc1	?	?	28µM*	0%	-12%
C(C#CCCCCCCCCC[n+]1ccccc1)#CCCCCCCCCC[n+]1ccccc1	nt	11µM*	nt	nt	nt
C#CCOCCOCCOCCNc1nc(N2CCN(C(=O)CCCCCCCCCCNC(=O)[C@H]([C@@H](C)CC)n3cc(CCCCCN)nn3)CC2)nc(N2CCN(C(=O)CCCCCCCCCCNC(=O)[C@H]([C@@H](C)CC)n3cc(CCCCN=C(N)N)nn3)CC2)n1	nt	18µM*	nt	nt	nt
O=C(CN1CCN(S(=O)(=O)c2ccc(Cl)cc2)CC1)c1ccc(O)c(O)c1	nt	-28%	8.9µM*	nt	nt
O=C(NN=C1C2CC3CC(C2)CC1C3)c1ccncc1	6%	7%	?	-11%	4%
C=CCN1c2ccccc2[C@]23C[C@@H](C(=O)OC)N(S(=O)(=O)c4ccc(C#N)cc4)C2=NC(C(=O)OC)=C(C(=O)OC)[C@H]13	?	4%[12.8 µM]	nt	7%[17.4 µM]	nt
O=C(CN1C(=O)CCC1=O)NNc1ccc2ccccc2c1	?	-16%	11µM*	5%	6%
CCOc1ccc(Nc2nc(Cc3nnc(SCC(=O)NCc4ccco4)n3CC)cs2)cc1	-9%	-5%	18µM*	4%	-4%
Nc1n[nH]c2cccc(Cl)c12	nt	6%	?	1%	-3%
Cc1ccccc1/C=N/Nc1nc2ccccc2[nH]1	nt	-14%	?	-7%	-8%
CCOc1ccc(N(CC(=O)Nc2c(C)cccc2C)S(=O)(=O)c2c(C)[nH]c(=O)[nH]c2=O)cc1	nt	4.5µM*	-2%	0%	nt
COc1ccc(/C=C/C(=O)c2ccc(C)s2)cc1	nt	0%	nt	-6%	nt
COc1cccc(CN(C)c2nc(-c3cccs3)nc3ccccc23)c1	?	1.6µM*	10%	-3%	-12%
COc1ccc(N=Cc2sc(O)c3ccccc23)cc1	7%	-15%	20µM*	-1%	-11%
SMILES	LMNA splice mod	N370S GC mod	GAA glycogen	GAA spleen mod	GAA inhib
CN1C(=O)/C(=C/C=C2\SCCN2C)SC1=S	-17%	-12%	2%	-3%	-3%
NC(C(=O)O)c1cc(O)cc(O)c1 (centres undefined)	nt	9%	nt	-6%	nt
O=C(O)COc1ccc(OCCNC[C@H](O)COc2ccccc2)cc1	nt	-2%	nt	2%	nt
CC1CCc2c(nc3ncnn3c2NCCc2ccccc2F)C1 (centres undefined)	11%[46 µM]	-28%	4µM*	2%	10%
O=C(NC(=S)Nc1cccc2c(O)cccc12)c1ccccc1[N+](=O)[O-]	nt	-9%	10µM*	nt	nt
O=[N+]([O-])c1cc2nc(O)c(O)nc2cc1[N+](=O)[O-]	nt	13µM*	nt	-10%	nt
Cn1cc(-c2nc3cnc(Oc4cccc(Cl)c4)nc3n(C3CC3)c2=O)c2ccccc21	7%	23%	nt	3%	nt
O=C(CSc1n[nH]c(-c2ccccc2)n1)c1ccc(O)c(O)c1	?	-2%	10µM*	-15%	-5%
CCOc1cccc(CNc2ccc(O)cc2)c1OCc1ccc(Cl)cc1Cl	?	?	?	-7%	-9%
CC1CCc2c(nc3ncnn3c2N2CCN(c3ccccc3F)CC2)C1 (centres undefined)	10%	-3%	1%	-5%	-3%
CCN1C(C(=O)c2ccccc2)=C(OC(=O)c2ccccc2OC)c2ccccc2S1(=O)=O	nt	nt	-8%[76.3 µM]	nt	nt
Oc1ccc(/C=N/Nc2ccc(C(F)(F)F)cn2)cc1	nt	-1%	22µM*	-5%	-10%
COC(=O)CNC(=O)C1CCN(S(=O)(=O)c2cccc3nsnc23)CC1	nt	-27%	11µM*!	nt	nt
Cc1ccc(CNC(=O)Nc2cccs2)cc1	-12%	10%	28µM*	-7%	-6%
COCCNc1c(-c2ccc(OC)cc2)nc2ccc(Cl)cn12	14%[46 µM]	-24%	5µM*	8%	7%
COC(=O)C1=C(C(=O)OC)[C@@H]2N(C)c3ccccc3[C@@]23C[C@@H](CO)N(C(=O)c2cc(C)oc2C)C3=N1	-7%[9.22 µM]	-11%[12.8 µM]	nt	3%[17.4 µM]	nt
CC(=O)NC[C@@H]1CN(c2ccc(N3CCOCC3)c(F)c2)C(=O)O1	0%	nt	nt	nt	nt
Cc1oc2cc(O)cc(C)c2c(=O)c1-c1cnn(-c2ccccc2)c1	13%	11%	-6%	-7%	0%
CCc1nnc(N/N=C/c2c(C)[nH]c3ccccc23)n1N	?	6%	7.9µM*	0%	8%
C(=N\Nc1nc2ccccc2[nH]1)/c1cccc2cccnc12	nt	-29%	35µM*	-6%	-13%
O=C(O)COc1ccc(/C=N/n2c(COc3ccccc3)nc3ccccc3c2=O)cc1	-8%	0%	16%	-3%	0%
COc1ccc(Nc2c3c(nc4ccc(C)cc24)CCC3)cc1	nt	?	-1%	nt	nt
Cc1ccc(NC2=CC(=O)c3sc(C)nc3C2=O)cc1	nt	-5%	nt	-3%	nt
CN1C(=O)/C(=C/C=C2\SCCN2C)N(C)C1=S	?	-10%	11µM*	-3%	?
Cc1ccc2nc(-c3ccc(C)o3)c(Nc3ccc4c(c3)OCCO4)n2c1	nt	nt	6.3µM*	nt	nt
SMILES	LMNA splice mod	N370S GC mod	GAA glycogen	GAA spleen mod	GAA inhib
Cc1cccc(C)c1NC(=O)CSCC(=O)c1ccc(O)c(O)c1	?	2%	11µM*	-10%	-20%
COc1ccccc1-c1nccc(NCc2cccs2)n1	?	5%	nt	10%	nt
COc1ccc(C(=O)N2CCN(Cc3cc(OC)c(O)c(OC)c3)CC2)cc1OC	-7%	8%	20µM*	7%	3%
O=C(NCCCN1CCCCCC1)C(c1ccccc1)C1CCCCC1 (centres undefined)	nt	-17%	nt	4%	nt
O=C(NNc1cc(N2CCOCC2)nc(N2CCOCC2)n1)c1ccc(Cl)c(Cl)c1	-18%	10%	-6%	-10%	-13%
COc1ccc(/C=N/NC(=O)CC(=O)N/N=C/c2ccc(OC)cc2)cc1	nt	-14%	24%	-2%	3%
Oc1ccc(/C=N/N2CCN(c3ccccn3)CC2)cc1	nt	3%	11µM*	-3%	nt
C#CCOCCOCCOCCNc1nc(N2CCN(C(=O)CCCCCCCCCCNC(=O)Cn3cc(CCCCCN)nn3)CC2)nc(N2CCN(C(=O)CCCCCCCCCCNC(=O)[C@H]([C@@H](C)CC)n3cc(CCCCN=C(N)N)nn3)CC2)n1	nt	18µM*	nt	nt	nt
